The supplement of paper PMC3334620
Over roughly 33,000 sequences, “E-score (-0.5 to 0.5)” has its median near -0.04; the highest 2% begin near 0.36. Only a selection was taken, and the highest values are over-represented in it overall.

target: T1, Hmlalpha2 (UniProt P0CY09); test: PBM E-score (8-mer binding enrichment) (E-score (-0.5 to 0.5)); higher = stronger / more preferred TF binding; details: protein concentration: 200 nM; construct: GST-full length
T1 sequence: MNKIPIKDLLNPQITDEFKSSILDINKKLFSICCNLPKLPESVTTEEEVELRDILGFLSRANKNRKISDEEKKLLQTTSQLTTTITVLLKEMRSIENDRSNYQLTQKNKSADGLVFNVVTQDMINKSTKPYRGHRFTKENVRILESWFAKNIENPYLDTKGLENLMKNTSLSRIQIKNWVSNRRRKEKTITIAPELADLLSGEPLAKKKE
How it was run: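 GST-tagged yeast TFs (full-length or DNA-binding domain) were made by PURExpress in vitro transcription/translation and applied at about 100-200 nM to universal all-10-mer Agilent arrays. The arrays were made double-stranded by primer extension, on fresh or once-stripped slides. Bound protein was detected with fluorescent anti-GST, and scans were normalised with masliner. Each ungapped eight-base word, pooled with its reverse complement, received an E-score (modified Wilcoxon-Mann-Whitney statistic) from the Universal PBM Analysis Suite.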

| Sequence | PBM E-score |
| --- | --- |
| ATATGTAA | 0.416 |
| ATTTACCC | 0.0345 |
| CTTACATA | 0.426 |
| AAACACTC | 0.109 |
| AACACAAT | 0.373 |
| AGTAACAT | 0.295 |
| CCATGTCG | 0.336 |
| CAACACAA | 0.35 |
| CTTACTCA | -0.0475 |
| CCCTAACG | -0.0128 |
| CACGCGGA | 0.109 |
| ACACGTTA | 0.408 |
| ACGATTTA | 0.244 |
| AAACGGGT | 0.153 |
| AACACATC | 0.291 |
| AGCACGCA | 0.0284 |
| GTTAACCA | 0.285 |
| AGCTTAAA | -0.0456 |
| GTAGACGA | 0.17 |
| GCTTTAAA | 0.095 |
| ATAACAGG | 0.194 |
| CGGTTACA | 0.367 |
| AACTTCAC | 0.121 |
| ATTTACAA | 0.453 |
| ATTTACTC | 0.301 |
| GACTCTGC | -0.314 |

| Sequence | PBM E-score |
| --- | --- |
| CGTAGCAG | -0.129 |
| TCCCTGAA | -0.0392 |
| ATCCACAT | 0.158 |
| GTTTAAAC | 0.41 |
| ACGTAGAT | 0.267 |
| GCATGCTA | 0.00271 |
| GCGTATAA | 0.337 |
| CTTGTTCC | -0.0361 |
| AAGTACAA | 0.199 |
| CAGATCCA | -0.0975 |
| GTAACACA | 0.324 |
| AACAACAC | 0.375 |
| ATTATACA | 0.34 |
| ACTTAACT | 0.159 |
| CCTCTCAC | -0.127 |
| TCACCGAA | 0.0184 |
| ACAACTCA | 0.194 |
| ACTGTAAA | 0.222 |
| GTTGGCGA | -0.0755 |
| GGTTTATA | 0.101 |
| ACTACATG | 0.43 |
| TTATGCAA | 0.11 |
| GTTTGACA | 0.303 |
| AGCGGTTC | -0.0786 |
| GCTTGTAC | 0.243 |
| ATTAACGA | 0.317 |

| Sequence | PBM E-score |
| --- | --- |
| CAAAGGAG | -0.0938 |
| ACACGCTC | 0.399 |
| AGAATACG | 0.192 |
| AACAACGG | 0.138 |
| ATAATAAC | 0.187 |
| TATGTCAA | 0.426 |
| GCCATGTA | 0.457 |
| AGTAGAAA | 0.124 |
| GGATGTAA | 0.397 |
| CGTTTAAC | 0.365 |
| ATGTGTAA | 0.452 |
| ATTATAGA | 0.0519 |
| ACACATCA | 0.183 |
| ATTAACAA | 0.415 |
| CTACATAG | 0.406 |
| AGCCACCC | -0.289 |
| AGCTCCCA | -0.128 |
| ACCATGTC | 0.296 |
| GAGTAGCA | -0.0964 |
| AATGATAT | 0.0696 |
| GAACAAGA | 0.139 |
| GTTAACAA | 0.366 |
| ACGTGTGC | 0.172 |
| ACGTGTAA | 0.482 |
| GTAACATA | 0.355 |
| ACGTGTAG | 0.429 |

| Sequence | PBM E-score |
| --- | --- |
| ACAATACA | 0.326 |
| AGGTAAGC | -0.198 |
| GCCGAGCC | -0.127 |
| AAACATAT | 0.311 |
| GATAAGTA | 0.0843 |
| CGCCACAG | -0.0887 |
| CAAGTCTG | -0.00344 |
| GTTTAAAA | 0.215 |
| CCTAGGAA | -0.125 |
| ACTACGCT | 0.106 |
| AATCGGGG | -0.203 |
| AGACATGG | 0.21 |
| ATACATAT | 0.393 |
| CAGGCCCA | -0.135 |
| CAACCACG | 0.111 |
| GAATTACC | 0.107 |
| GTTCTAGA | -0.00839 |
| ATGTGTGG | 0.0473 |
| CTCGCGTA | 0.22 |
| ACACATGA | 0.304 |
| GAATAATA | 0.168 |
| AGTGCACC | -0.2 |
| CACATTAC | 0.375 |
| GAGGAAGC | -0.231 |
| ACACCCAT | -0.0488 |
| CCTGTTAC | 0.176 |

| Sequence | PBM E-score |
| --- | --- |
| AACATACT | 0.255 |
| ACTTTACC | 0.151 |
| CCGTGTCG | 0.233 |
| GATGTATA | 0.237 |
| AAAAAGAT | -0.00444 |
| GCTGTCCA | -0.0572 |
| AAATTACT | 0.209 |
| GGATCCTA | -0.154 |
| AAGATGTA | 0.268 |
| AAGGATCT | -0.17 |
| AAGATCAG | -0.187 |
| TAACACTA | 0.316 |
| GTTTACTA | 0.356 |
| CGGCGGCC | -0.188 |
| ACTTTGCC | -0.0921 |
| AGTGTTCG | 0.089 |
| CTTTACTA | 0.252 |
| CCTGTAAC | 0.093 |
| AATGTAAT | 0.461 |
| GCTTGTAA | 0.411 |
| GAGTATAA | 0.169 |
| ATACGTAG | 0.257 |
| GATGGACA | -0.0833 |
